The test is described as follows: CTGF mRNA reduction under YAP1 overexpression, dose response, mechanism study for YAP1 pathway inhibitor project, DLD1 cells, RT-qPCR, cherry-pick (AID 1053127).

SMILES strings stand for the structures. Entries with a potency or affinity are not part of this list. The source made the active and inactive calls.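 The calls were made as follows: active = compounds whose fitted curve of lowered CTGF expression reaches half effect within a set concentration limit; inconclusive = flat moderate drop in CTGF, or unreliable curve fit; inactive = the rest.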

With `O=C(CC1CC1)N1CC(=O)N2[C@H](CO)[C@@H](c3ccc(C#Cc4cccc(F)c4)cc3)[C@H]2C1`, the compound was called inactive.

For the compound `NCC[C@H]1CC[C@@H](NC(=O)NC2CCCCC2)[C@H](CO)O1`, the result was inactive. To `N#C[C@@H]1[C@H](c2ccc(-c3cccc(F)c3)cc2)[C@H](CO)N1C(=O)NC1CCCC1` belongs “inactive”; to `CNC[C@H]1Oc2c(NC(=O)Nc3cccc4ccccc34)cccc2C(=O)N([C@H](C)CO)C[C@@H]1C`, “inactive”. Consider `C[C@@H]1CN([C@@H](C)CO)C(=O)c2ccccc2-c2ccccc2CO[C@H]1CN(C)C(=O)Nc1ccc(-c2ccccc2)cc1`, for which the outcome was inactive. For `COc1ccccc1S(=O)(=O)N1CC[C@@H]2[C@H]1c1cc(-c3cccc(C#N)c3)ccc1N(C)[C@H]2CO` the value was “inactive”; for `COc1ccc(NC(=O)N(C)C[C@H]2Oc3c(NC(=O)CCCCCC(=O)Nc4ccccc4N)cccc3C(=O)N([C@H](C)CO)C[C@@H]2C)cc1`, “inactive”. To `CO[C@H]1CN(C)C(=O)c2cc(NC(=O)Nc3ccccc3F)ccc2OC[C@H](C)N(CCC(F)(F)F)C[C@@H]1C` belongs “inactive”; to `O=C(CC1CC1)N1CC(=O)N2[C@@H](CO)[C@H](c3ccc(/C=C/c4ccccc4)cc3)[C@@H]2C1`, “inactive”; to `CC(C)(C)[S@](=O)N1Cc2cc(C(=O)NCc3ccccn3)nc(-c3cccc(-c4ccccc4F)c3)c2[C@@H]1CCO`, “inactive”. In the case of `C[C@@H]1CN([C@@H](C)CO)C(=O)c2cc(C#Cc3ccccc3)cnc2O[C@@H]1CN(C)C(=O)c1ccccc1`, the call was inactive. For the compound `COc1ccc(S(=O)(=O)Nc2ccc3c(c2)C(=O)N([C@@H](C)CO)C[C@H](C)[C@@H](CN(C)S(=O)(=O)c2ccc(Cl)cc2)OCCCC[C@@H](C)O3)cc1`, the result was inactive. To `C[C@@H]1CN([C@@H](C)CO)C(=O)c2ccccc2-c2ccccc2CO[C@@H]1CN(C)S(=O)(=O)c1cn(C)cn1` belongs “inactive”; to `C[C@@H]1CN([C@H](C)CO)C(=O)CCCn2nncc2CO[C@@H]1CN(C)Cc1cccc(C(F)(F)F)c1`, “inactive”; to `C[C@H]1CC=CC[C@@H](c2ccc(F)cc2)NC(=O)[C@H](Cc2ccccc2)N(C)C(=O)c2ccccc2O1` (mixture of isomers), “inactive”. To `CN1C(=O)c2cc(NC(=O)Cc3cccs3)ccc2OC[C@@H]2O[C@@H](CC(=O)NCCc3ccncc3)CC[C@H]21` belongs “inactive”; to `COc1ccc2c3c(n(C)c2c1)[C@@H](CO)N(Cc1ccncc1)CC31CN(C(=O)Nc2cccc(F)c2)C1`, “inactive”; to `C[C@@H]1CN([C@@H](C)CO)C(=O)c2cccc(NC(=O)c3nc4ccccc4s3)c2O[C@H]1CN(C)C(=O)Nc1ccc2c(c1)OCO2`, “inactive”. To `COc1ccccc1NC(=O)N1CCCCN2[C@@H](CO)[C@H](c3ccc(-c4cccc(C#N)c4)cc3)[C@@H]2C1` belongs “inactive”; to `N#Cc1cccc(-c2ccc3c(c2)[C@@H]2[C@@H](CCN2S(=O)(=O)c2ccc(F)cc2)[C@H](CO)N3)c1`, “inactive”; to `Cc1ccc(S(=O)(=O)N[C@H]2C=C[C@H](CC(=O)NCc3ccc(Cl)c(Cl)c3)O[C@H]2CO)cc1`, “inactive”. For `CC(C)NC(=O)N[C@@H]1CC[C@H](CC(=O)NCCCN(C)C)O[C@@H]1CO`, the compound was classed as inactive. For `CN(C)C(=O)c1ccc(-c2cccc(-c3nc(C(=O)NCc4ccccc4)cc4c3[C@@H](CCO)N([S@](=O)C(C)(C)C)C4)c2)cc1` the value was “inactive”; for `COc1ccc2c3c(n(C)c2c1)[C@H](CO)N(S(C)(=O)=O)CC31CCN(C(=O)Nc2cccc(F)c2)CC1`, “inactive”.

Consider `C[C@@H]1CN([C@H](C)CO)C(=O)c2ccccc2-c2ccccc2CO[C@@H]1CN(C)Cc1ccccc1C(F)(F)F`, for which the compound was called inactive.

Regarding `CN1CCN(C(=O)C[C@@H]2CC[C@H]3[C@@H](COc4ccc(NC(=O)C5CCOCC5)cc4C(=O)N3C)O2)CC1`, the compound was called inactive. For `C[C@@H]1CN([C@H](C)CO)S(=O)(=O)c2ccc(C#Cc3cccc(F)c3)cc2O[C@@H]1CN(C)S(=O)(=O)c1cn(C)cn1` the value was “inactive”; for `CCCC#Cc1ccc([C@@H]2[C@@H](C#N)N(C(=O)CN3CCOCC3)[C@H]2CO)cc1`, “inactive”.

The values are drawn from PubChem BioAssay AID1053127 (Broad Institute, 2014).
